# In the supplement of paper PMC6555819:
# What was measured:
# Assay in all cases: PBM binding z-score (relative to random genomic background probes); higher = stronger binding; sequences stand for … in GC…GCGATTGACAGCGTAGAATGAAGG
# [1] = test system: RARb homodimer (NR concentration 270 nM)
# Summary of the method: (§1)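 Probes were double-stranded and carried 34-nt variable regions with direct-repeat seeds, single-nucleotide variants, half-site ablations and random human genomic background sequences, printed on custom Agilent 4×180K protein-binding microarrays. Arrays were incubated 1 h with ligand-free nuclear receptor dimers in PBS pH 7.4, 2% milk, 0.02% Triton X-100, 1 mM DTT, 0.2 mg/mL BSA and 0.4 mg/ml salmon testes DNA. Antibodies against each partner (one per run) detected binding, and scanned fluorescence was regression-normalized. Binding z-scores use the random background probes as reference.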
# [2] = test system: RARg:RXRa (NR concentration 270 nM, RXRa partner concentration 90 nM)
# Summary of the method: as §1
# [3] = test system: RARg homodimer (NR concentration 270 nM)
# Summary of the method: as §1
# [4] = test system: RXRa DBDmut IVT, anti-RXR (DBD mutation: RXRa K156A/R161A, NR concentration 90 nM)
# Summary of the method: as §1
# [5] = test system: RXRa homodimer (NR concentration 180 nM)
# Summary of the method: as §1
# [6] = test system: THRa:RXRa (NR concentration 90 nM, RXRa partner concentration 90 nM)
# Summary of the method: as §1
# [7] = test system: THRa homodimer (NR concentration 90 nM)
# Summary of the method: as §1
# [8] = test system: VDR:RXRa (NR concentration 270 nM, RXRa partner concentration 90 nM)
# Summary of the method: as §1
# [9] = test system: VDR homodimer (NR concentration 270 nM)
# Summary of the method: as §1
Sequence,PBM binding z-score [1],PBM binding z-score [2],PBM binding z-score [3],PBM binding z-score [4],PBM binding z-score [5],PBM binding z-score [6],PBM binding z-score [7],PBM binding z-score [8],PBM binding z-score [9]
CGAACTAGGTCAGAACAAGACAGTGAAGGATGAT,1.79,2.37,3.15,0.577,1.31,1.32,0.101,0.215,0.237
CGTCAAAGTTCGAGGTAACGTAACAGAAAGCAGC,1.46,1.92,2.31,2.39,1.64,2.1,0.898,1.32,1.2
TATTGTAGATCAGCAGGTTAAGAAAGCTGGCCAA,-0.28,-0.0508,0.00581,-1.23,0.171,0.0661,-0.952,0.112,-0.39
CGTCCAAGATCAGCAGGTCAGTGAAAGCGACGTG,2.09,1.01,1.51,0.253,0.844,1.11,0.018,0.173,0.137
CCAGACAGGTGAGAAGGTAGCTCAGCCTCGATTA,0.12,0.0158,-0.00904,-0.104,-0.128,-0.29,-0.679,-0.387,-0.24
TAGCCTAGGACATTGGGCCAGTATAGTACGCATC,-0.251,-0.0558,0.0958,-0.671,-0.0784,0.281,-0.00513,-0.544,-0.291
AGAATGAGGTTACGAAAGATCAGGGAAACGCTTG,0.671,2.26,1.68,1.11,2.73,2.89,0.487,1.52,0.194
ATTCAAAGTTCACTAGGTAACGTAAGATTCAGCT,3.66,4.48,5.35,4.38,3.58,2.03,0.474,3.43,4.11
CCAGACAGGTGAGAAGGTAATTCAGCCTCGATTA,0.446,0.488,0.401,-0.0232,0.24,0.0341,0.0221,-0.16,-0.0971
CGTCAAAGTTCAACAAAGGTAACGTAAAGCACGC,4.37,5.63,6.4,4.53,4.82,4.66,0.367,4.46,3.16
TCGAGGAGGTTAGTCGGGGCATTCAGCCAACATA,1.08,0.581,0.486,0.514,0.67,2.08,0.602,3.8,1.04
CCTAGCACGCCAGGGTCACTCAAGCATTTCGCTT,2.65,2.94,2.18,0.65,3.14,2.76,1.12,2.56,0.973
TTACCAAGGTGAATGTCGTTGATCCCTCTGTAGA,0.851,0.459,0.367,0.1,0.711,1.82,0.923,0.328,-0.448
ACAGACAGGTGATGAAAGTAACTCAGGCTATCAT,-0.49,0.123,0.169,-0.387,0.297,-0.0258,-0.579,-0.184,-0.942
GATACAGGGTCAAGGCCAGATTACGCGTATTGAT,3.73,5.64,5.39,2.72,6.08,3.68,1.61,4.45,2.09
TCGAGTAGGTTACCAATGGGGCATTCCGCTTTCT,0.449,0.942,0.197,0.173,0.226,-0.155,-0.631,0.11,-0.741
